The results in this text go back to PubChem BioAssay AID504334 (NMMLSC, 2011).

Activity calls are given as the source filed them.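 The calls were made as follows: active = response relative to DMSO over 150%; inconclusive = yeast strain with under 70 recorded events; inactive = the rest.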

The nature of this test: AGP1-GFP expression modulators, hit retest, confirmation, cell-based, flow cytometry, S. cerevisiae, cherry pick set 3 (AID 504334).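 Also: median GFP fluorescence per well by flow cytometry over the all cells gate; ratio of sample to mean DMSO control signal so DMSO = 100% not 0%.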 The conditions noted are these: S. cerevisiae AGP1-GFP strain, 3 h, at 10 µM, hits give high values. (Flow cytometry measures light scatter and fluorescence of single cells or particles in a stream.)
For `Oc1ccc(Cl)c2cccnc12`, the percent response vs DMSO is 109% (inactive).
Under `COCCCNc1nc(N)c([N+](=O)[O-])c(Nc2cc(OC)ccc2OC)n1` stands 100% (inactive); under `Nn1cnc2c(c1=O)C1(CCCCC1)Cc1ccccc1-2`, 94.1% (inactive); under `O=C(Nc1ccccc1)ON=C1c2ccccc2-c2ccccc21`, 97.8% (inactive).
For the compound `COc1ccc(OC)c(Nc2nc(NCCC(C)C)nc(N)c2[N+](=O)[O-])c1`, the percent response vs DMSO is 98.4% (inactive).
Under `COc1ccc(N/C(C)=C/C(=O)c2ccccc2)cc1` stands 98.4% (inactive); under `Oc1c(I)cc(Cl)c2cccnc12`, 100% (inactive); under `CCCC(=O)Nn1cnc2c(c1=O)C1(CCCC1)Cc1ccccc1-2`, 101% (inactive).
Under `Cc1cc(C)c2ccc(C(=O)O)nc2c1O` stands 97.4% (inactive); under `COC(=O)c1cc(=O)c2cccc(OC)c2[nH]1`, 99.4% (inactive).
Under `C/C(=N\NC(=O)c1cccc2ccccc12)c1cccnc1` stands 99.4% (inactive); under `Nc1c(C(=O)O)ccc2c1C(=O)c1ccccc1C2=O`, 114% (inactive).
In the case of `Cc1cccc(Nc2cc(=O)[nH]c(=O)[nH]2)c1`, the percent response vs DMSO is 96.8% (inactive).
Under `COc1cccc2c(O)cc(=O)n(C)c12` stands 99.1% (inactive); under `CC1=CN2C(=N)/C(=C/c3ccc([N+](=O)[O-])o3)C(=O)N=C2S1`, 569% (active); under `Cc1nc(Nc2ccc(Br)cc2Br)c([N+](=O)[O-])c(=O)[nH]1`, 95.4% (inactive).
For `Cc1ccc2nc(-c3ccc(NC(=O)c4cccnc4)cc3)oc2c1`, the percent response vs DMSO is 93.8% (inactive).
Under `COc1cc(OC)cc(C(=O)Nc2ccc(-c3nc4ccccc4o3)cc2)c1` stands 99.1% (inactive); under `C=CCNc1nc(N)c([N+](=O)[O-])c(Nc2cccc(Cl)c2)n1`, 92.1% (inactive); under `OCCNc1ncnc2ccc(Br)cc12`, 101% (inactive).
Take `OCc1ccnc2c(O)cccc12`: the percent response vs DMSO is 100% (inactive).
